VP16 counter: counter-screen for ROR gamma inhibitors: Gal4-VP16 reporter; Drosophila S2 Gal4-VP16 UAS-luciferase, luminescence, 20 h; Potency, µM (titrated, usually from 53.6 µM), inactives show at the top dose activity, negative = inhibition, actives largely listed as inhibitors; 3.5% of 310,000 active; AID 2546;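 further: Gal4-VP16 expression switched on by copper sulfate through the metallothionein promoter; nearly all actives have a fitted effect of over 50% in size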
RORg inh: blocks mouse ROR gamma transcriptional activity; Drosophila S2 Gal4-RORgamma UAS-luciferase reporter, 20 h; Potency, µM (titrated, usually from 53.6 µM), without a hit: top-dose activity change, negative = inhibition, usual class: inhibitors; 5.4% of 310,000 active; further: nearly all actives have a fitted effect of over 60% in size
Target sequence (P51450 whole entry, looked up, the tested form may be a part): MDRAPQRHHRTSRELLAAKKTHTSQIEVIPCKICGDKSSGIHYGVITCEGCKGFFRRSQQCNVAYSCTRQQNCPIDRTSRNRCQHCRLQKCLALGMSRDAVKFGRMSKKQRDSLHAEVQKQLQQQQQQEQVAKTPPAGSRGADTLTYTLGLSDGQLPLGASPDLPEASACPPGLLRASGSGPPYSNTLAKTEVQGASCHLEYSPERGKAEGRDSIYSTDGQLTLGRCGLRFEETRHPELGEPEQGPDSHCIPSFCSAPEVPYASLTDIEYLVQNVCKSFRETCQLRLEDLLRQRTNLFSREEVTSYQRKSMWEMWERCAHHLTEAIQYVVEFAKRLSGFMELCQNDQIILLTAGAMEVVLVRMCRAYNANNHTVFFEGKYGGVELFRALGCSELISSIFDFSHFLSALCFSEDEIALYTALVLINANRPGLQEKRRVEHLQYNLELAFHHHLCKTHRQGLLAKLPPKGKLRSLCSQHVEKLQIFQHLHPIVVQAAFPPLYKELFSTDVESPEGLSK
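Using a luciferase readout, inhibitors were identified by reduced reporter activity in Drosophila cells coexpressing a copper-inducible Gal4–ROR gamma fusion and UAS-driven Photinus luciferase, incubated 20 hr after 700 uM copper sulfate.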
DT40 TDP1 CPT: growth inhibition of DT40 Tdp1-/-;hTDP1 cells with camptothecin (screen for TDP1 inhibitors) | 12% of 420,000 active | Potency, µM (doses to about 46.2 µM), for inactives: at the top dose activity change, negative = growth inhibition, most hits filed as inhibitors | AID 686979 | chicken DT40 Tdp1-/-;hTDP1 cells + 20 nM CPT, ATP luminescence, 48 h; further: nearly all actives have a fitted effect of over 55% in size
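Chicken DT40 Tdp1-/- cells complemented with human TDP1, 400 cells/well, exposed to compounds plus 20 nM camptothecin for at least 48 h at 37 C; viability read as ATP content by CellTiter-Glo luminescence.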
ELG1 repair inh: inhibitors of ELG1-dependent DNA repair in HEK293T cells | 2.3% of 330,000 active | Potency, µM (titrated, usually from 46.1 µM), without a hit: at the highest dose activity change, negative = inhibition, most hits filed as inhibitors | HEK293T ELG1-luciferase reporter, luminescence, 16 h; DNA damage induced by 5-fluorouridine; further: nearly all actives have a fitted effect of over 55% in size
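Step one: seed 2,000 cells per well. Step two: pin-transfer compound or DMSO alongside 5-fluorouridine. Step three: incubate 16 hr, 37 °C, 5% CO2. Step four: add ONE-Glo, wait 30 min, read luminescence.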
TDP1 cell noCPT: qHTS for Inhibitors of human tyrosyl-DNA phosphodiesterase 1 (TDP1): qHTS in cells in absence of CPT. Potency, µM (highest dose often 46.2 µM), for inactives: at the top dose activity change, negative = growth inhibition, most hits filed as inhibitors. 15% of 420,000 active. DT40 Tdp1-/- hTDP1 cells, no CPT, ATP luminescence, 48 h; further: nearly all actives have a fitted effect of over 55% in size
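Readout: luminescence from CellTiter-Glo after 30 min in the dark at RT. Cells: DT40 Tdp1-/- with stable hTDP1, 400/well. Exposure: compounds alone, ≥48 hr, 37 °C.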
ALOX12 inh: inhibitors of human 12S-lipoxygenase ALOX12; P18054; purified 12hLO, xylenol orange hydroperoxide absorbance; Potency, µM (series often up to 108 µM), without a hit: top-dose activity change, negative = inhibition, hits mostly inhibitors; 1.1% of 580,000 active; AID 1671190
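Purified human 12hLO at 150 nM in 25 mM Hepes, 0.01% Triton X-100, pH 7.0, preincubated 15 min at room temperature with compound. Reaction started with 40 uM arachidonic acid, 30 min at room temperature. Hydroperoxide measured by Fe-xylenol orange, 573/405 nm absorbance ratio.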
Numbers without * were called inactive; ? = inconclusive; · = not tested or not shown; [ ] = dose if it differs, or a comment. An excerpt weighted towards active compounds, which were near 15% of everything screened. The call rests on the fitted dose curve; in most records, active means well fitted curve in the direction sought with a large enough effect; inconclusive means small, poorly fitted or top-dose-only effect, or another doubt; inactive means no such curve, though single readings can be large; an effect the other way counts as inactive or inconclusive. On the % scale 0 is the no-effect control and ±100 the full control effect; potency means the concentration at half of the fitted maximal effect.

SMILES	VP16 counter	RORg inh	DT40 TDP1 CPT	ELG1 repair inh	TDP1 cell noCPT	ALOX12 inh
COc1ccc(F)cc1-c1cc(NC(C)=O)c2ncc(-c3cccc(C(F)(F)F)c3)n2c1	·	·	29.1µM*	·	?	?
CCNC(=O)N1CCCC(c2noc(COc3ccccc3)n2)C1 (centres undefined)	·	·	·	·	·	40.1%
CCc1sc(NC(=O)CC[C@H]2NC(=O)c3ccccc3NC2=O)nc1C(=O)OC	·	·	·	·	·	10.5%
Cc1ccc(NC2CCCN(C(=O)CCc3scnc3C)C2)cc1C (centres undefined)	1.4%	5.5%	?	-11.7%	-26.9%	-14.5%
Cc1ccc(Cl)cc1N1CCN(C(=O)c2noc3c2CCCC3)CC1	·	·	11.6µM*	·	?	-3.4%
C=C1C(=O)O[C@H]2C[C@H]1[C@@H](OC(C)=O)C/C(C)=C/CC/C(C)=C\CC[C@]2(C)O	·	·	2.59µM*	·	2.91µM*	16.7%
CC1CCCCC1NC(=S)NC(=O)c1ccccc1Cl (centres undefined)	·	·	?	?	?	39.8%
Cc1ccc2nc(-c3ccc(Cl)cc3)cc(C(=O)OCC(=O)c3ccccc3)c2c1	·	·	?	·	20.6µM*	-0.4%
CC(Sc1nnc(Nc2ccccc2)s1)C(=O)NC1CCCc2ccccc21 (centres undefined)	?	29.6%	?	?	23.1µM*	?
CC(C)(C)C1CCc2c(sc(NC(=O)CCC(=O)O)c2C(=O)Nc2ccccc2C(F)(F)F)C1 (centres undefined)	·	·	16.4µM*	·	20.6µM*	-1.0%
CC(=O)Nc1cnc(-c2cccc(C(=O)N3CCOCC3)c2)cn1	·	·	6.5%	·	6.6%	0.0%
CN(C)c1ccc(/C=C/c2nc3ccccc3o2)cc1	·	·	8.7%	·	?	·
COc1ccc(/C=C2/Sc3ccc(C(=O)NCCCN4CCOCC4)cc3NC2=O)cc1OC	?	?	4.61µM*	16.1%	2.59µM*	-3.1%
CC(C)c1ccc(Cc2cnc(NC(=O)C3=Cc4ccccc4OC3)s2)cc1	·	·	·	·	·	11.5%
CCSc1nc(COC(=O)NC)c(COC(=O)NC)n1C	·	·	2.31µM*	·	5.17µM*	-0.6%
COC(=O)c1ccc(OCC(O)CN2C(=O)c3ccccc3C2=O)cc1 (centres undefined)	9.4%	31.3%	8.2%	21.2%	2.9%	11.5%
Cc1ccc(NC(=O)/C=C/C(=O)O)c([N+](=O)[O-])c1	1.6%	14.3%	-9.5%	?	0.3%	-21.4%
C#CCN(C[C@@H]1[C@@H](OC(=O)NCc2ccc(OC)c(OC)c2)[C@@H](OC(=O)NCc2ccc(OC)c(OC)c2)CN(C(=O)OC(C)C)N1C(=O)OC(C)C)S(=O)(=O)c1ccc(C)cc1	·	·	11.6µM*	·	9.2µM*	-5.7%
Cc1c(C(=O)Nc2ccc(C(C)C)cc2)sc2nc3n(c(=O)c12)CCC3	·	·	16.4µM*	·	20.6µM*	-13.2%
CC(=O)N1CCC2(CNS(=O)(=O)c3cnccc3O2)C1 (centres undefined)	·	·	·	·	·	12.6%[6.33 µM]
O=C(Cc1cccs1)N1CCC(Oc2ccccc2)C1 (centres undefined)	·	·	·	·	·	50.1µM*
S=C(Nc1ccc(Oc2ccccc2)cc1)Nc1cccnc1	?	?	?	13.2%	?	-82.7%
C[C@@H]1[C@@H](Sc2ccccc2)CC(=O)O[C@@H]1c1ccc(-c2ccccc2)cc1	-29.5%	-41.7%	8.2µM*	·	7.31µM*	-8.7%
COc1ccc(OC)c(NC(=O)c2cccc(N3C(=O)C4C5C=CC(C6CC56)C4C3=O)c2)c1 (centres undefined)	-17.2%	?	16.4µM*	?	11.6µM*	3.4%
COc1cc(C)ccc1N(CCCN1C(=O)c2cccc3cccc(c23)C1=O)C(=O)c1cccs1	-11.4%	13.5%	9.2µM*	20.6µM*	9.2µM*	11.8%
SMILES	VP16 counter	RORg inh	DT40 TDP1 CPT	ELG1 repair inh	TDP1 cell noCPT	ALOX12 inh
OC1c2cc(Br)ccc2N=C2CCCCCN21 (centres undefined)	·	·	?	·	16.4µM*	2.5%
Cc1ccc(-c2csc(N(CCO)CCCn3c(C(F)(F)F)nc4cc(C(F)(F)F)ccc43)n2)cc1	?	10µM*	?	27.6%	?	-13.2%
COc1ccc(/C=N/NC(=O)C2c3ccccc3-c3ccccc32)cc1	-8.5%	-1.8%	?	?	20.6µM*	13.8%
Cc1ccc(CN2CCc3oc(C)c(C(=O)NC4CCCC4)c3C2)cc1	·	·	·	·	·	25.1µM*
Cc1ccc(NC(=O)c2ncn(CCCN(CCCn3cnc(C(=O)Nc4ccc(C)c(C)c4)n3)Cc3ccc4[nH]ccc4c3)n2)cc1C	·	·	?	·	14.6µM*	-7.8%
CC(C)C(=O)N1CCN(C(=O)c2cc(C(C)C)nc3ccccc23)CC1	·	·	·	·	·	-0.4%
Cc1cccc2c(=O)c(-c3ccc4c(c3)OCO4)c(NC(=O)c3ccco3)oc12	3.3%	-7.6%	?	10.3µM*	-25.9%	-1.9%
Cc1cccc(-n2c(-c3ccc(Br)o3)n[nH]c2=S)c1	·	·	6.8%	·	-1.3%	0.0%
O=[N+]([O-])c1cccc(-c2ccc(/C=N/NC(=S)Nc3cccc(F)c3)o2)c1	7.08µM*	0.891µM*	-0.1%	?	18.4µM*	284.9%
O=C(CCN1C(=O)c2cccc3cccc(c23)C1=O)N1CCOCC1	-2.0%[10 µM]	-4.1%	7.3%	?	-15.1%	5.9%
COc1ccc(C2Nc3ccccc3C(=O)N2Cc2ccco2)cc1COc1c(C)cccc1C (centres undefined)	·	·	2.51µM*	·	5.01µM*	·
CC(C)CN1C(=O)c2cccn2CC1C(=O)NCC1CCN(Cc2ccc(F)cc2)CC1 (centres undefined)	·	·	·	·	·	6.0%
CC(=O)Nc1ccc(CN2CCC3(Cc4ccccc4CN(C(C)=O)C3)C2)cc1 (centres undefined)	·	·	·	·	·	10.1%[6.33 µM]
O=C1NC(=O)/C(=C\c2ccc(N3CCOCC3)o2)N1	-4.7%	-40.4%	23.8%	4.5%	13.6%	20µM*
Cc1ccc2nc(-c3ccc(SCC(=O)Nc4ccc5c(c4)OCCO5)nc3)[nH]c2c1	-15.3%	?	?	?	-58.7%	11.1%
CCCCNc1nc(-c2ccc(NC(=O)CC)cc2)cs1	·	·	·	·	·	-12.0%
CC1CCC(NC(=O)c2ccc3c(c2)S(=O)(=O)c2ccccc2C3=O)CC1 (centres undefined)	·	·	?	·	14.6µM*	6.1%
CCCN1C(C(=O)c2ccccc2)=C(OC(=O)c2ccc(OC)cc2)c2ccccc2S1(=O)=O	·	·	5.17µM*	·	5.17µM*	-18.5%
Cc1ccc2nc(-c3ccc(Cl)cc3)cc(C(=O)NCc3ccncc3)c2c1	·	·	·	·	·	-4.0%
COC(=O)C1CSC2c3ccccc3C(=O)N12 (centres undefined)	·	·	18.4µM*	·	?	12.6%
